Assay results taken from PubChem BioAssay.
Activity calls are given as the source filed them.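 Rule for the calls, unless noted: active = fluorescence slope higher than the sample average by over 3 SD (cut at about -0.22 in these data, passing the limit was not always enough); inactive = the rest.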

Assays:
[1] = inhibitors of TNFa-induced NFkB p65 translocation, primary screen, imaging, HUVEC, MLSMR starter and 10KST1 sets (AID 438;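 active = inhibition above 20% together with a positive visual image hit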;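 note: compound added about 3h40 before a 20 min TNFalpha stimulation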;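 for inhibition: signal is the nuclear over cytoplasmic p65 intensity ratio per well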); conditions: HUVEC TNFa-induced p65 nuclear translocation; cell count: measured here: nuclei count (cytotoxicity indicator), at 2.08 µM; inhibition: at 2 µM, stronger effect = higher value, 0% TNFa-plus-vehicle, 100% no-TNFa wells
[2] = reduction of polyQ htt aggregates in cells – imaging, exon1htt(103Q)mCFP cells, high-content imaging, primary screen (AID 483;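 active = visual image review flags a hit and inhibition of aggregation exceeds 20%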;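 note: compound exposure lasted 3 days before fixation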;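 for nuclei count: percent of the per-plate median nuclei count of sample wells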); conditions: exon1htt(103Q)mCFP cell line, aggregate imaging, at 2 µM; inhibition of aggregation: stronger effect = higher value; nuclei count: measured here: cell count, toxicity
[3] = endothelial E-selectin expression blockers – imaging, HUVEC, immunofluorescence, MLSMR starter and 10KST1 sets, primary screen (AID 487;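 active = visually confirmed hit in the image check and inhibition above 20%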;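 for inhibition: signal is fraction of cell area covered by stained E-selectin grains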;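 for nuclei count: 100% = median nuclei count of all wells on the same plate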); conditions: HUVEC TNFalpha-induced E-selectin immunofluorescence imaging, at 2 µM; inhibition: stronger effect = higher value; nuclei count: measured here: cell number, toxicity
[4] = target: Voltage-gated potassium channel subunit beta-2 (Rattus norvegicus) (UniProt P62483); assay: inhibitors of rat Kvbeta2 reductase activity – biochemical, NADPH fluorescence, primary screen (AID 622); conditions: recombinant KvBeta, 4-cyanobenzaldehyde reduction, at 10 µM, stronger effect = higher value;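 note: slope of raw intensity against log time taken from 70 to 1610 s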
[5] = target: Voltage-gated potassium channel subunit beta-2 (Rattus norvegicus) (UniProt P62483); assay: enhancers of rat Kvbeta2 NADPH turnover – biochemical, NADPH fluorescence, primary screen (AID 623;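 active = NADPH fluorescence slope more negative than the mean of all samples by about 3 SD, 99.7% confidence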;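 note: fluorescence intensity change per second fitted from 20 to 320 s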); conditions: Recombinant KvBeta, NADPH fluorescence decrease slope, 10 min; at 10 µM; stronger effect = lower value
[6] = target: Alpha-2C adrenergic receptor (Homo sapiens) (UniProt P18825); assay: compounds altering alpha2C-coupled GIRK flux – cell-based, HEK293 alpha2C/GIRK1/2, thallium flux, primary screen (AID 624;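 active = fluorescence slope after compound addition differing from the mean of all screened samples at 99.7% confidence, in either direction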;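 note: slope of fluorescence ratio to pre-addition baseline per second over 15 to 24 s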); conditions: thallium flux BTC fluorescence, at 10 µM, actives lie on both sides
[7] = blockers of RIG-like receptor reporter activation – cell-based, Sendai virus stimulus, luciferase, 10K MLSCN set, TLR/RLR signaling modifier project, primary screen (AID 602276;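 active = inhibition at or above 50% at 10 µM; inactive = inhibition below 50%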;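 note: firefly luciferase from ISG56 promoter only with Renilla not read in this screen; 0% = Sendai virus plus DMSO and 100% = medium plus DMSO without virus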); conditions: HEK293 RL24 IRF3 luciferase reporter, at 10 µM, stronger effect = higher value
[8] = TLR3 IRF3 reporter activation blockers – cell-based, poly I:C stimulus, luciferase, 10K MLSCN set, primary screen (AID 602277;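 active = inhibition of the reporter signal at or above 50%; inactive = inhibition below 50%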); conditions: HEK293-TLR3 RL24 IRF3 luciferase reporter, at 10 µM, stronger effect = higher value

Voltage-gated potassium channel subunit beta-2 (Rattus norvegicus), sequence (P62483 whole entry, looked up): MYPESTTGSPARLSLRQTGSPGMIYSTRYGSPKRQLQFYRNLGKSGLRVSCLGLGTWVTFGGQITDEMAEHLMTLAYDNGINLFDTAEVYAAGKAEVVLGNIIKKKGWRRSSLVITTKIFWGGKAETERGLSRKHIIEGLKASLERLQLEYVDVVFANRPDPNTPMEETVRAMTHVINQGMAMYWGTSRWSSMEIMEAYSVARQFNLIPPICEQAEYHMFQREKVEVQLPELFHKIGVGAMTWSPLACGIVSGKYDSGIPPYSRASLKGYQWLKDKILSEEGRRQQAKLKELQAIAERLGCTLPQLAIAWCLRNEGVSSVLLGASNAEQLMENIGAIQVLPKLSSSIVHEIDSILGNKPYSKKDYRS
Alpha-2C adrenergic receptor (Homo sapiens), sequence (P18825 whole entry, looked up): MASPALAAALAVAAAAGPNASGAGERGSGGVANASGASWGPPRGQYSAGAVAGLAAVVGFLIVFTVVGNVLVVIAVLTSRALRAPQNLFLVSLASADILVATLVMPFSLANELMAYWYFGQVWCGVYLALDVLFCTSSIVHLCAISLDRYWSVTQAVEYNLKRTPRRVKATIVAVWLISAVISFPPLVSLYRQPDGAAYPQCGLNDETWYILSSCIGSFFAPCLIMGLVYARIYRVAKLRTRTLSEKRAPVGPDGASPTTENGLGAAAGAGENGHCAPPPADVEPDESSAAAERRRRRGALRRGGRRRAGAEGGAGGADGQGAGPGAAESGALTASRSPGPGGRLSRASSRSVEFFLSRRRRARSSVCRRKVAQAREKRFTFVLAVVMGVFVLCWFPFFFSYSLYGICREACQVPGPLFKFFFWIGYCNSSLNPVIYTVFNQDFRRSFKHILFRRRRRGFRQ

Compound | cell count [1] | inhibition [1] | inhibition of aggregation [2] | nuclei count [2] [%] | inhibition [3] | nuclei count [3] [%] | fluorescence slope [4] | NADPH fluorescence slope [5] | slope [6] | inhibition [7] | inhibition [8]
COc1cccc(C2C(C(N)=O)=C(C)Nc3nc(-c4ccccc4Cl)nn32)c1 (centres undefined) | 804 | -4% (inactive) | -14.6% (inactive) | 93.9 | -48.3% (inactive) | 110 | -0.416 (inactive) | -9.2e-05 (inactive) | 0.00547 (inactive) | 12.6% (inactive) | 40.8% (inactive)
COc1ccccc1N1CC(O)=C(c2nc3ccccc3c(=O)[nH]2)C1=N | 399 | 1.4% (inactive) | 22.7% (inactive) | 62.7 | -73.7% (inactive) | 126 | -0.546 (inactive) | -3.6e-05 (inactive) | 0.00655 (inactive) | 11.7% (inactive) | 28.7% (inactive)
CN(C1CCCCC1)S(=O)(=O)c1ccc(NC(=O)c2ccco2)cc1 | 301 | 2.8% (inactive) | -6.6% (inactive) | 106 | -28.1% (inactive) | 112 | -0.399 (inactive) | -4.1e-05 (inactive) | 0.00468 (inactive) | 4.93% (inactive) | -6.73% (inactive)
CCCn1c(=O)c2ccccc2n2c(SCCOc3ccccc3F)nnc12 | 574 | -10.2% (inactive) | 4.4% (inactive) | 85.2 | 0.6% (inactive) | 156 | -0.477 (inactive) | 4.6e-05 (inactive) | 0.00598 (inactive) | -3.21% (inactive) | -3.55% (inactive)
O=C(Nc1nc(-c2ccccn2)cs1)C1CC1 | 673 | -3.3% (inactive) | 2.7% (inactive) | 94.5 | -21% (inactive) | 115 | -0.482 (inactive) | -7.5e-05 (inactive) | 0.00645 (inactive) | -68.6% (inactive) | -114% (inactive)
Cn1c(SCC(N)=O)nnc1C1CCN(C(=O)NCc2ccccc2)CC1 | 325 | 6.8% (inactive) | -6.1% (inactive) | 99.8 | -74.7% (inactive) | 108 | -0.385 (inactive) | -5.9e-05 (inactive) | 0.00348 (inactive) | 5.51% (inactive) | 21.8% (inactive)
COC(=O)C1=C(C)NC2=C(C(=O)CCC2)C1c1coc2ccccc2c1=O (centres undefined) | 322 | -2.1% (inactive) | 14.4% (inactive) | 98.3 | -47.5% (inactive) | 111 | -0.244 (inactive) | 7.1e-06 (inactive) | 0.00668 (inactive) | 16.4% (inactive) | 48.4% (inactive)
O=C(Nc1nc2c(s1)CCc1ccccc1-2)c1cccs1 | 637 | -3.6% (inactive) | -9.4% (inactive) | 115 | 30.8% (inactive) | 86.1 | -0.361 (inactive) | 1.5e-05 (inactive) | 0.00613 (inactive) | 12.8% (inactive) | -8.29% (inactive)
CN(C)CCCN1C(=O)c2oc3ccccc3c(=O)c2C1c1cccs1 (centres undefined) | 665 | -1.2% (inactive) | -8.2% (inactive) | 107 | -25.6% (inactive) | 132 | -0.443 (inactive) | 4e-06 (inactive) | 0.00339 (inactive) | 7.52% (inactive) | 8.07% (inactive)
CCOC(=O)CN(C(=O)c1ccccc1)c1ccccc1C | 600 | -2.5% (inactive) | -11.5% (inactive) | 108 | 36% (inactive) | 72.6 | -0.419 (inactive) | 1.1e-05 (inactive) | 0.00342 (inactive) | 3.43% (inactive) | 31% (inactive)
COc1cc(C(=O)OC(C)CN2CCCC2)cc(OC)c1OC (centres undefined) | 286 | 2.9% (inactive) | -4.1% (inactive) | 101 | 30.9% (inactive) | 101 | -0.324 (inactive) | -5.1e-05 (inactive) | 0.00369 (inactive) | 5.11% (inactive) | 11.1% (inactive)
c1ccc(Cn2ncc3c2ncn2c(-c4ccncc4)nnc32)cc1 | 430 | -10.4% (inactive) | -7.2% (inactive) | 117 | -36% (inactive) | 98.3 | -0.517 (inactive) | -1.5e-05 (inactive) | 0.00557 (inactive) | -13.1% (inactive) | -7.97% (inactive)
CCc1ccc(NC(=O)c2cccnc2)cc1 | 337 | -3.8% (inactive) | 23.7% (inactive) | 88 | -14.1% (inactive) | 110 | -0.429 (inactive) | -2.2e-05 (inactive) | 0.00479 (inactive) | -27% (inactive) | -80.3% (inactive)
CCn1c(SCC(=O)Nc2ccc(C(=O)OC)cc2)nnc1-c1cccs1 | 654 | 11.5% (inactive) | 24.6% (inactive) | 110 | 42.7% (inactive) | 106 | -0.379 (inactive) | -5.2e-05 (inactive) | 0.00499 (inactive) | 14.1% (inactive) | 12.6% (inactive)
